Experimental findings from PubChem BioAssay are described below.

Where “and” joins values, the source holds several entries; their conditions need not be identical. Equal values may be shown once. For some assays here: Results with a measured potency or affinity are listed apart. The source holds several records for some structures; these can differ, active in one and inactive in another. Calls of active or inactive are those of the source. Unless noted, how the calls were made is not given here.

Assay [1] is described as follows: antimalarial activity against Dd2 strain (AID 2302;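 active means growth inhibition above 50% at the single 2 µM test dose, taken to imply half-maximal potency below 2 µM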;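 further: 0% = DMSO untreated growth and 100% = chloroquine plus artemisinin killed control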). The note with it: P. falciparum Dd2 in RBCs, LDH growth readout, 72 h; at 2 µM; stronger effect = higher value.
Assay [2] is described as follows: human hepatoma cell viability loss – ATP luminescence, cytotoxicity control for P. falciparum antimalarial project, primary screen (AID 2303;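 active means inhibition above 50%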;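 further: 0% = DMSO wells and 100% = digitonin-killed cells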). The note with it: HepG2 viability, 24-48 h, at 10 µM, stronger effect = higher value.
Assay [3] has as its target L-lactate dehydrogenase (Plasmodium falciparum (isolate CDC / Honduras)) (UniProt Q27743). The experiment in a line: PfLDH activity inhibition – cell lysate, 3D7 strain, counter-screen for P. falciparum growth inhibition project (AID 2304).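 Further: 0% = vehicle and 100% = reference inhibitor.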 To be noted: P. falciparum 3D7 crude extract, LDH APAD/NBT absorbance; at 2 µM; stronger effect = higher value. (In general: Counterscreens check selectivity or assay interference.)

Assay [4] in a line: inhibition of 3D7 malaria parasite growth – strain 3D7 (AID 2306).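 Further: 0% = DMSO wells and 100% = chloroquine plus artemisinin control wells.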 The note with it: P. falciparum 3D7 erythrocytic growth, LDH absorbance, 72 h; at 2 µM; stronger effect = higher value.
Assay [5] has as its target Calcium-dependent protein kinase 1 (Plasmodium falciparum (isolate 3D7)) (UniProt P62344). Put plainly: PfCDPK1 kinase inhibitors, biochemical, TCAMS library (AID 1159585; cut-off not given, nearly all actives have IC50 up to about 0.98 µM;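 further: inhibitors leave more ATP so luminescence rises with inhibition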). The note with it: recombinant PfCDPK1, Kinase-Glo ATP depletion luminescence. A general note: In Kinase-Glo more light means more ATP remaining.
Assay [6] addresses Plasmodium falciparum protein kinase 6 (PK6, PF3D7_1337100) (UniProt Q8IDW1). Put plainly: PfPK6 kinase inhibitors, biochemical, TCAMS library (AID 1159586). The note with it: recombinant PfPK6, Kinase-Glo ATP depletion luminescence.
The target in assay [7] is Protein kinase 7 (PK7), Plasmodium falciparum 3D7 (PF3D7_0213400) (UniProt Q7YTF7). The experiment in a line: inhibition of Plasmodium PK7 catalytic activity – biochemical, TCAMS antimalarial set, Kinase-Glo luminescence (AID 1159587). To be noted: recombinant PfPK7, Kinase-Glo ATP depletion luminescence.
The target in assay [8] is Calcium-dependent protein kinase 4 (Plasmodium falciparum (isolate 3D7)) (UniProt Q8IBS5). Put plainly: PfCDPK4 kinase inhibitors, biochemical, TCAMS library (AID 1159588; cut-off not given, nearly all actives have IC50 up to about 0.91 µM). To be noted: recombinant PfCDPK4, Kinase-Glo ATP depletion luminescence.
Calcium-dependent protein kinase 4 (Plasmodium falciparum (isolate 3D7)), sequence (Q8IBS5 whole entry, looked up): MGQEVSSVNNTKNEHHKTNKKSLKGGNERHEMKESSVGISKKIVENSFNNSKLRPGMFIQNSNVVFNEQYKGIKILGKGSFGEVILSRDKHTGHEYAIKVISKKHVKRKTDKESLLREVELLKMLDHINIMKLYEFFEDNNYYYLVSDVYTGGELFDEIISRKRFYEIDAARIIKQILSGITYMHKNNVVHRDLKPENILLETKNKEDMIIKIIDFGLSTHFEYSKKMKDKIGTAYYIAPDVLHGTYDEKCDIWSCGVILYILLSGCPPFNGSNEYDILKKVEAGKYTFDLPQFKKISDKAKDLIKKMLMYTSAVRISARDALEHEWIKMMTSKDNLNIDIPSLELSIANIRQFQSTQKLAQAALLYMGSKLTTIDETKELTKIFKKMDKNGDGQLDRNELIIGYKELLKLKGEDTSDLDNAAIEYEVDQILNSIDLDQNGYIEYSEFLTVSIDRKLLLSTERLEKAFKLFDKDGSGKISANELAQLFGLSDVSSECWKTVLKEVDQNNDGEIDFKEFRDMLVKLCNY

L-lactate dehydrogenase (Plasmodium falciparum (isolate CDC / Honduras)), sequence (Q27743 whole entry, looked up): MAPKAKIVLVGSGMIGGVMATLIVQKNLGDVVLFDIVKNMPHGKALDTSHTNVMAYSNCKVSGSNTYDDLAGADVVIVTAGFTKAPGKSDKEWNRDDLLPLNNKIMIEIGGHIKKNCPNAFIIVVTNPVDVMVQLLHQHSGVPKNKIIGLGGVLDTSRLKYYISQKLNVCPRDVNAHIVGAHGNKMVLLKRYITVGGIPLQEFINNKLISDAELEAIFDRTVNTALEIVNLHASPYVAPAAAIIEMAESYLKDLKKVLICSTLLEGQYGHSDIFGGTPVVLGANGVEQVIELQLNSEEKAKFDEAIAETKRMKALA
Calcium-dependent protein kinase 1 (Plasmodium falciparum (isolate 3D7)), sequence (P62344 whole entry, looked up): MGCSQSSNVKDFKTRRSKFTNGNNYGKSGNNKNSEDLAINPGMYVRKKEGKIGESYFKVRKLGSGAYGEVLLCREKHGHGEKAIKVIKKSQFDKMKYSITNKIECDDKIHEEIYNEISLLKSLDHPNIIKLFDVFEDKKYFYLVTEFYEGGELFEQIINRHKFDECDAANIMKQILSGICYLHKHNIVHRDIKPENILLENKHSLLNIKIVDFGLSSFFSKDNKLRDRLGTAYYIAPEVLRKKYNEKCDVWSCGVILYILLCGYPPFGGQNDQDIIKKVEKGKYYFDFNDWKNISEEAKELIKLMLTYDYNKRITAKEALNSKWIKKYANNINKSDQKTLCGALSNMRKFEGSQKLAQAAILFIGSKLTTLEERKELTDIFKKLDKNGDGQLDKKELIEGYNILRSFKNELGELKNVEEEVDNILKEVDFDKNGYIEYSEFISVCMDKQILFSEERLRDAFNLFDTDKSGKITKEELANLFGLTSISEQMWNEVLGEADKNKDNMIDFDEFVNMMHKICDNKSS
Plasmodium falciparum protein kinase 6 (PK6, PF3D7_1337100), sequence (Q8IDW1 1-305): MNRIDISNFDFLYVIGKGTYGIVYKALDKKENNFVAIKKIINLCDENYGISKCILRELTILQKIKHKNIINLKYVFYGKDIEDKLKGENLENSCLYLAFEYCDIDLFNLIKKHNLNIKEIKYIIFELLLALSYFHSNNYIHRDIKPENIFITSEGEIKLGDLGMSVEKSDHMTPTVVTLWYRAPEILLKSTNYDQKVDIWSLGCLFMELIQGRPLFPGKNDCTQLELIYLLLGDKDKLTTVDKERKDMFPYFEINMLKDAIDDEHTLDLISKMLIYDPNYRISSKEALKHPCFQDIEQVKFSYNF
Protein kinase 7 (PK7), Plasmodium falciparum 3D7 (PF3D7_0213400), sequence (Q7YTF7 1-343): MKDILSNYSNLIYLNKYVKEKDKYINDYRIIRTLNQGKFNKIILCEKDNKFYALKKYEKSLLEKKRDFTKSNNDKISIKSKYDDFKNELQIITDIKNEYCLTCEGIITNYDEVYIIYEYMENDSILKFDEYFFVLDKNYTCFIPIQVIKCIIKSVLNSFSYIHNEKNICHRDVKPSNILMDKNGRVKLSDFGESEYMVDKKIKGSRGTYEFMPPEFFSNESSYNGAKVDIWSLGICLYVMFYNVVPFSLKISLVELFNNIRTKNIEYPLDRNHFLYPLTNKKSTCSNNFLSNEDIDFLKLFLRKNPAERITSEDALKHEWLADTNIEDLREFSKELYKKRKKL

With `COc1cc(/C=C/C(=O)NC2CCC(CN3CCC(c4c[nH]c5ccccc45)CC3)CC2)ccc1O` (configuration not stated), the growth inhibition is 45% (inactive) and 44% (inactive) in assay [1]; 98% (active) and 99% (active) in assay [4]. Further, the inhibition is 11% (inactive) and 19% (inactive) in assay [2]; -8% (inactive) and -2% (inactive) in assay [3]. The result in assay [5], in assay [6], in assay [7] and in assay [8] was inactive.
For `CN(c1cc(NC(=O)c2cccs2)ccn1)C1CCN(Cc2cccc(C#N)c2)CC1`, the values for the growth inhibition in assay [1] and in assay [4] were 69% (active) and 90% (active), respectively. Further, the inhibition was 59% (active) in assay [2] and 4% (inactive) in assay [3]. The outcome in assay [5], in assay [6], in assay [7] and in assay [8] was inactive.
As to `COC(=O)c1ccc(CC(C)NCC(O)c2cccc(Oc3cccc(C(F)(F)F)c3)c2)cc1` (configuration not stated), the results for the growth inhibition in assay [1] and in assay [4] were 73% (active) and 91% (active), respectively. Besides, the inhibition was 19% (inactive) in assay [2] and 2% (inactive) in assay [3]. Moreover, the outcome in assay [5], in assay [6], in assay [7] and in assay [8] was inactive.
As for `CC(Cc1ccc(OCc2ccc(CCN(C)C)cc2)cc1)NCCc1cccc(Cl)c1` (configuration not stated), the growth inhibition in assay [1] was 78% (active); in assay [4], 100% (active). Besides, the inhibition is 42% (inactive) in assay [2] and 5% (inactive) in assay [3]. Further, the result in assay [5], in assay [6], in assay [7] and in assay [8] was inactive.
Turning to `Cc1c(C(=O)NC2CCC(CN3CCC(c4c[nH]c5ccccc45)CC3)CC2)cnn1-c1c(Cl)cc(Cl)cc1Cl` (configuration not stated), the figures for the growth inhibition in assay [1] and in assay [4] were 97% (active) and 100% (active), respectively. Moreover, the inhibition in assay [2] was 53% (active); in assay [3] it was 4% (inactive). For the same compound, the result in assay [5], in assay [6], in assay [7] and in assay [8] was inactive.
Turning to `O=C(CCC(=O)c1ccc2c3c(cccc13)CC2)NC1CCC(CN2CCC(c3c[nH]c4ccccc34)CC2)CC1` (configuration not stated), the growth inhibition in assay [1] was 13% (inactive); in assay [4], 96% (active). In addition, the results for the inhibition in assay [2] and in assay [3] were 34% (inactive) and -1% (inactive), respectively. Moreover, the outcome in assay [5], in assay [6], in assay [7] and in assay [8] was inactive.
Take `CC[C@H]1CN2CC[C@@H]1C[C@H]2[C@H](O)c1ccnc2ccc(OC)cc12`: the values for the growth inhibition in assay [1] and in assay [4] were 61% (active) and 100% (active), respectively. For the same compound, the results for the inhibition in assay [2] and in assay [3] were -8% (inactive) and -4% (inactive), respectively. Also, the outcome in assay [5], in assay [6], in assay [7] and in assay [8] was inactive.
In the case of `Cc1cc(O)cc2c(C3CCN(CC4CCC(NC(=O)/C=C/c5ccccc5Cl)CC4)CC3)c[nH]c12` (configuration not stated), the values for the growth inhibition in assay [1] and in assay [4] were 84% (active) and 99% (active), respectively. Moreover, the inhibition is 21% (inactive) in assay [2] and 1% (inactive) in assay [3]. Besides, the outcome in assay [5], in assay [6], in assay [7] and in assay [8] was inactive.
As for `CCOC(=O)c1c(C)n(C2CCCCC2)c2cc(Br)c(O)cc12`, the growth inhibition in assay [1] was 71% (active); in assay [4], 98% (active). In addition, the inhibition in assay [2] was 1% (inactive); in assay [3] it was -3% (inactive). Also, the result in assay [5], in assay [6], in assay [7] and in assay [8] was inactive.
With `Cc1cc(N(C)C2CCN(C)CC2)nc(Nc2ccc(Br)cc2)n1`, the growth inhibition is 92% (active) in assay [1] and 100% (active) in assay [4]. Also, the figures for the inhibition in assay [2] and in assay [3] were -5% (inactive) and 2% (inactive), respectively. The outcome in assay [5], in assay [6], in assay [7] and in assay [8] was inactive.
Take `O=C(C=Cc1ccccc1Br)NC1CCC(CN2CCC(c3c[nH]c4ccccc34)CC2)CC1` (configuration not stated): the growth inhibition was 32% (inactive) and 57% (active) in assay [1]; 101% (active) and 102% (active) in assay [4]. For the same compound, the inhibition was 36% (inactive) and 43% (inactive) in assay [2]; 4% (inactive) in assay [3]. The result in assay [5], in assay [6], in assay [7] and in assay [8] was inactive.
In the case of `CC[C@H]1CN2CCc3cc(OC)c(OC)cc3[C@@H]2C[C@@H]1C[C@H]1NCCc2c1cc(OC)c(OC)c2Br`, the results for the growth inhibition in assay [1] and in assay [4] were 97% (active) and 99% (active), respectively. In addition, the inhibition in assay [2] was 45% (inactive); in assay [3], -1% (inactive). The outcome in assay [5], in assay [6], in assay [7] and in assay [8] was inactive.
On to `C=CCOc1ccccc1CNCC(O)c1cccc(C(F)(F)F)c1` (configuration not stated), for which the growth inhibition in assay [1] was 98% (active); in assay [4], 99% (active). For the same compound, the inhibition in assay [2] is 10% (inactive); in assay [3], -1% (inactive). The outcome in assay [5], in assay [6], in assay [7] and in assay [8] was inactive.
As for `CC(Cc1ccc(NC(=O)CCNCc2ccccc2)cc1)NCCc1cccc(Cl)c1` (configuration not stated), the growth inhibition in assay [1] was 100% (active); in assay [4], 101% (active). In addition, the inhibition is 101% (active) in assay [2] and 3% (inactive) in assay [3]. Further, the outcome in assay [5], in assay [6], in assay [7] and in assay [8] was inactive.
In the case of `CN(c1cc(NC(=O)c2ccc(F)cc2)ccn1)C1CCN(Cc2cccc(O)c2)CC1`, the growth inhibition was 82% (active) in assay [1] and 100% (active) in assay [4]. Moreover, the inhibition was 3% (inactive) in assay [2] and 2% (inactive) in assay [3]. The outcome in assay [5], in assay [6], in assay [7] and in assay [8] was inactive.
For `CC[C@H]1CN2CC[C@H]1C[C@H]2[C@H](O)c1cc(/C=C/c2ccccc2)nc2ccc(OC)cc12`, the growth inhibition in assay [1] and in assay [4] was 99% (active) throughout. Further, the inhibition is 16% (inactive) in assay [2] and -1% (inactive) in assay [3]. The outcome in assay [5], in assay [6], in assay [7] and in assay [8] was inactive.
For the compound `COc1ccc(CC(C)NCC(O)c2cccc(Br)c2)cc1` (configuration not stated), the growth inhibition in assay [1] was 93% (active); in assay [4] it was 99% (active). For the same compound, the inhibition in assay [2] was 10% (inactive); in assay [3], -1% (inactive). For the same compound, the result in assay [5], in assay [6], in assay [7] and in assay [8] was inactive.
As for `CCC(C)CN1CCC(N(C)c2cc(NC(=O)c3ccc(F)cc3)ccn2)CC1` (configuration not stated), the figures for the growth inhibition in assay [1] and in assay [4] were 32% (inactive) and 93% (active), respectively. Besides, the figures for the inhibition in assay [2] and in assay [3] were 4% (inactive) and -5% (inactive), respectively. For the same compound, the outcome in assay [5], in assay [6], in assay [7] and in assay [8] was inactive.
Consider `CN(c1ccc(NC(=O)CCOc2ccccc2)cc1)C1CCN(Cc2cccc(O)c2)CC1`, for which the growth inhibition in assay [1] was -1% (inactive); in assay [4], 89% (active). The inhibition is 18% (inactive) in assay [2] and 3% (inactive) in assay [3]. Further, the outcome in assay [5], in assay [6], in assay [7] and in assay [8] was inactive.

For orientation: inhibition means the change of the read-out against control, counted positive when it falls.
